# ALOX12 inh = Primary qHTS assay for inhibitors of human arachidonate 12S-lipoxygenase (ALOX12): Round 2. Potency, µM (titrated, usually from 108 µM), for inactives: at the highest dose activity change, negative = inhibition, usual class: inhibitors. purified 12hLO, xylenol orange hydroperoxide absorbance. actives 1.1% (n = 580,000). AID 1671190, 2021; further: on the % scale 0 is the no-effect control and ±100 the full control effect
#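 Purified human 12hLO at 150 nM in 25 mM Hepes, 0.01% Triton X-100, pH 7.0, preincubated 15 min at room temperature with compound. Reaction started with 40 uM arachidonic acid, 30 min at room temperature. Hydroperoxide measured by Fe-xylenol orange, 573/405 nm absorbance ratio.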
# Sfp PPTase inh = qHTS Assay for Inhibitors of Bacillus subtilis Sfp phosphopantetheinyl transferase (PPTase); actives 3.5% (n = 310,000); Potency, µM, inactives show largest response in the series, negative = inhibition, most hits filed as inhibitors; Biochemical Sfp PPTase activity, qHTS; 4'-phosphopantetheinyl transferase ffp (Bacillus subtilis), Q9F4F7; AID 1490, 2009;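 further: the enzyme is Sfp with the accession as filed and its product quenches rhodamine fluorescence; 0% = enzyme reaction without inhibitor and -100% = no enzyme wells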
#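 Fluorescence-quenching assay: 15 nM Sfp-PPTase preincubated 15 min at room temperature with compound, then 5 uM rhodamine-CoA and 12.5 uM BHQ-2-labelled YbbR peptide added. Fluorescence (ex 525/em 598 nm) read at start and after 30 min; difference gives rate.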
# GRP78 ERSR act = qHTS for Inducers of the Endoplasmic Reticulum Stress Response (ERSR) in Human Glioma: qHTS; AID 602332, 2012; U87-MG GRP78 promoter luciferase reporter, 16 h; Potency, µM, for inactives: at the highest dose activation, usual class: activators; actives 0.02% (n = 420,000); further: series mostly up to about 76 µM; % of control where 0% means no effect; nearly all actives have a fitted effect of over 35% in size
#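 Stably transfected U87-MG human glioma cells carrying a GRP78-based luminescent sensor were seeded at 1000 cells/well, pin-dosed with compounds and incubated 16 h. Luciferase reagent was then added, and end-point luminescence was read after 10 min at room temperature.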
# VDR inhibitor = Inhibitors of the vitamin D receptor (VDR): qHTS. VDR-SRC2-3 peptide fluorescence polarization, 2 h. Potency, µM, for the others: max response, negative = inhibition, hits mostly inhibitors. actives 0.93% (n = 400,000); further: on the % scale 0 is the no-effect control and ±100 the full control effect
#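 Measured by FP: displacement of SRC2-3 coactivator peptide from VDR by library compounds, following a two-hour ambient incubation.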
# G9a inh = qHTS Assay for Inhibitors of Histone Lysine Methyltransferase G9a; G9a H3K9 monomethylation, AlphaScreen, 2 h; Potency, µM (titrated, usually from 102 µM), inactives show at the top dose activity, negative = inhibition, most hits filed as inhibitors; actives 8.8% (n = 350,000); AID 504332, 2011; further: on the % scale 0 is the no-effect control and ±100 the full control effect; nearly all actives have a fitted effect of over 75% in size
# Target sequence (Q96KQ7 913-1193 limits assumed): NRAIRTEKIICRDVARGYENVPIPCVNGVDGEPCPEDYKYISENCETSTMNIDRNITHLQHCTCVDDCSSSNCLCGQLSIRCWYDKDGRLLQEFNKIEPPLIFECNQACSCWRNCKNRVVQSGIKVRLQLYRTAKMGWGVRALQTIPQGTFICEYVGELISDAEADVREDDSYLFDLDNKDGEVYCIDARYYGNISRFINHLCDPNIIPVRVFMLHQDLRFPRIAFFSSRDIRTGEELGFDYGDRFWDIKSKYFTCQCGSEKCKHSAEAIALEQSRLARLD
#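 Quantitative HTS format: methyltransferase activity on a biotin-tagged H3K9 peptide is measured by AlphaScreen, using a rabbit anti-monomethyl-H3K9 antibody with streptavidin donor and anti-IgG acceptor beads. Final levels are 20 nM enzyme, 500 nM peptide, 20 uM SAM; 2 h RT.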
# * hit, by the source's call; ? = inconclusive; · = no result given; ! = repeats disagree; [ ] = dose if it differs, or a comment. The entries come from a sample that favours hits as a whole. The call rests on the fitted dose curve; in most records, active means well fitted curve in the direction sought with a large enough effect; inconclusive means small, poorly fitted or top-dose-only effect, or another doubt; inactive means no such curve, though single readings can be large; an effect the other way counts as inactive or inconclusive. Potency means the concentration at half of the fitted maximal effect.
SMILES,ALOX12 inh,Sfp PPTase inh,GRP78 ERSR act,VDR inhibitor,G9a inh
O=C(c1ccco1)[C@@H]1[C@@H]2C(=O)N(c3ccccc3)C(=O)[C@@H]2C2c3ccccc3C=CN21 (stereo partly drawn),?,?,-1%,-15%,16%[2.33 µM]
COc1cc(/C=C2\C(=O)ON=C2c2ccccc2)cc(OC)c1OC,?,50µM*,-16%,28µM*,?
COc1cccc(CNc2ccc(F)c([N+](=O)[O-])c2)c1O,?,12%,10%,-4%,50µM*
CN(CCS(=O)(=O)c1ccccc1)Cc1ccccc1,1%,·,·,·,·
CCOC(=O)C1=C(C)N(Cc2ccc(C(=O)N3CCCCC3)cc2)C(=O)CC1c1cccc(C)c1 (stereo not drawn),-5%,·,·,·,·
COCCNC(=S)NNc1cccc(C(=O)O)c1,-10%,7.1µM*,0%,?,10µM*
CC(C)(C)Sc1ccc(Cl)nn1,7%,·,·,·,·
O=C(Nc1cccc2[nH]ncc12)NS(=O)(=O)c1ccccc1,0%,-15%,-6%,3%,40µM*
CCN1CCN(Cc2ccc(OCc3ccccc3)c(OC)c2)CC1,?,11%,2%,-1%,?
Brc1ccccc1C1=Nn2c(nnc2-c2ccco2)SC1,145%,-18%,10%,5%,1%[59 µM]
O=C(Nc1ccc(SC(F)F)cc1)c1ccncc1,-7%,·,·,·,·
O=C(CSc1ncn[nH]1)CSc1ncn[nH]1,-2%,50µM*,-6%,-15%,1.8µM*
Cc1ccc(NC(=O)CN(C)C(=O)c2ccc(S(=O)(=O)Nc3ccc(Cl)cc3)cc2)cc1,7.9µM*,·,·,·,·
Cc1cc(Cl)cc2c1NC(=O)[C@]21[C@@H]2C(=O)N(Cc3ccccc3)C(=O)[C@@H]2[C@@H]2CCCN21,?,-4%,-4%,-5%,?
O=S(=O)(c1ccc2nc(-c3ccco3)c(-c3ccco3)nc2c1)N1CCOCC1,14µM*,10µM*,-1%,-23%,2µM*
COc1ccc2c(c1)OC[C@H]1[C@H]2N2C(=O)CN(Cc3ccco3)C(=O)[C@@]2(C)[C@H]1c1ccccc1,7.1µM*,·,-4%,-23%,-4%[0.501 µM]
CCC(NC(=O)/C=C/c1ccccc1)c1cccs1 (stereo not drawn),-17%,·,·,·,·
COc1ccc(-n2nc3c(N)n[nH]c3cc2=O)cc1,-13%,-11%,1%,0%,50µM*
COc1ccc(Cn2c(SCc3ccccc3C)nc3cc(OC)c(OC)cc3c2=N)cc1,?,1.3µM*,·,·,40µM*
CCCOc1cccc(C(=O)Nc2nonc2CC)c1,3%,·,·,·,·
CC(C)(C)c1ccc2c(c1)OC(C(=O)N/N=C\c1ccc(-c3cccc(C(=O)O)c3)o1)CO2 (stereo not drawn),?,50µM*,5%,?,40µM*
O=C(NC(=S)N1CCN(c2ccc(F)cc2)CC1)c1cccs1,0%,2%,0%,2%,50µM*
CCCCCNCC(=O)Nc1cc(C(F)(F)F)ccc1OCCOC,-18%,-8%,-5%,-6%,8.9µM*
O=C(NC(=S)Nc1nc(-c2ccc([N+](=O)[O-])cc2)cs1)c1ccco1,?,-17%,5%,-5%,25µM*
NC(=O)Cc1csc(NC(=O)CCc2ncc(-c3ccc(F)cc3)o2)n1,37%,·,·,·,·
SMILES,ALOX12 inh,Sfp PPTase inh,GRP78 ERSR act,VDR inhibitor,G9a inh
COc1cc(C2/C(=C(\O)c3ccc4c(c3)CC(C)O4)C(=O)C(=O)N2CC2CCCO2)cc(OC)c1OC (stereo not drawn),?,2%,-3%,-6%,50µM*
CNC(=S)N/N=C(\C)c1ccc(N2CCOCC2)cc1,-10%,50µM*,0%,8%,?
COc1cc(NC(=O)c2cc([N+](=O)[O-])ccc2NC(=O)CNCc2ccccn2)cc(OC)c1,19%,-14%,-3%,3%,0%
COc1ccc(-c2csc3ncnc(N4CCN(c5ccccc5OC)CC4)c23)cc1,-2%,-3%,-3%,-17%,45µM*
Cn1nc(C(=O)OC2CCCCCC2)c2ccccc2c1=O,14%,·,·,·,·
O=C(CC1C(=O)NCCN1Cc1ccccc1C(F)(F)F)NCCn1cccn1 (stereo not drawn),-13%,-2%,-4%,-4%,35µM*
CC1CCN(S(=O)(=O)N(C)Cc2ccc3c(c2)OCO3)CC1,-27%,·,·,·,·

# Bioassay records deposited in PubChem by National Center for Advancing Translational Sciences (NCATS).
